Bioassay records as filed in PubChem BioAssay.
hgDAF-12 ag – activates the H. glycines DAF-12 receptor ligand-binding domain; HEK293 GAL4-hgDAF12 UAS-luciferase reporter, agonist luminescence; normalized to butyrate control; activation, % at 6.8 µM; 1.8% of 370,000 active; AID 687014;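 active = activation above a cutoff set at the mean of all screened compounds plus 3 SD, cut at about 10% in these data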;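 also: 0% = DMSO wells and 100% = sodium butyrate wells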
AHR activator – activates the human aryl hydrocarbon receptor | 2.5% of 320,000 active | activation, % at 5 µM | AID 2796 | P35869 | AHR-responsive luciferase reporter cells, luminescence; in the data active = activation above about 47%;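 also: 0% = vehicle wells and 100% = reference agonist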
DAX1 inh-1 – blocks DAX1 repression of SF-1 activated StAR promoter; HEK293T StAR-luciferase reporter, SF-1/DAX-1 repression relief; inhibition, % at 6.8 µM; 1.1% of 370,000 active; AID 652010;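 active = inhibition above the mean over all tested compounds plus 3 SD, cut at about 3.6% in these data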;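 also: 0% = DAX-1 cells with DMSO and 100% = cells lacking DAX-1 with DMSO; higher inhibition means more luminescence from relief of DAX-1 repression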
ssDAF-12 act – activates DAF-12 receptor from parasite S. stercoralis | HEK293 ssDAF-12/GRIP1 lit1-tk-luc reporter, luminescence; % of 3 µM dafachronic acid response | activation, % at 6.8 µM | 1% of 370,000 active | AID 652126;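 active = activation above the mean over all tested compounds plus 3 SD, cut at about 0.9% in these data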;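 also: 0% = DMSO-only wells and 100% = 3 µM delta7-dafachronic acid wells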
hcDAF-12 act – H. contortus DAF-12 activation, primary screen. AID 652067. activation, % at 6.8 µM. HEK293 hcDAF-12 lit1-tk-luc reporter, luminescence; 0% DMSO, 100% Δ7-dafachronic acid. 1.4% of 370,000 active;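 active = activation above the mean of all tested compounds plus 3 SD, cut at about 5.5% in these data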;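 also: 100% = response to 3 µM Δ7-dafachronic acid high control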
DAX1 inh-2 – NR0B1 (DAX1) inhibition; inhibition, % at 6.75 µM; P51843; HEK293 Gal4-DAX1 luciferase reporter, luminescence; 0.99% of 340,000 active; AID 504766;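 active = inhibition above the mean over all tested compounds plus 3 SD, cut at about 4.2% in these data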;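 also: 0% = DAX1-transfected cells with DMSO and 100% = empty-vector control cells with DMSO; inhibition shows as a rise in luminescence from relieved DAX1 repression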
Target sequence (P51843 207-470 limits assumed): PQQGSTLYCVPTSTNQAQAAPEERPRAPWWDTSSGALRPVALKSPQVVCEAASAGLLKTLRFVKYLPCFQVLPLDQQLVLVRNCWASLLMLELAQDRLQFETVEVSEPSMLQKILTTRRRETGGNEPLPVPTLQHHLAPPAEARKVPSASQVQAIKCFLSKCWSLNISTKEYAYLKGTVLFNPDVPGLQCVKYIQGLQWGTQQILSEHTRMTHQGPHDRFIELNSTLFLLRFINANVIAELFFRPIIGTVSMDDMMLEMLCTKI
AHR act confirm – confirmation of human aryl hydrocarbon receptor activators; human cells, AHR-responsive luciferase reporter, luminescence; 87% of 2,300 active; shares compounds with AHR activator; AID 2845; activation, % at 9 µM; in the data active = activation above about 49%;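 also: HepG2 hepatoma cells carrying a DRE-driven firefly luciferase reporter; 0% = vehicle wells and 100% = reference agonist wells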
PXR counter – activates human PXR in AHR activator counter-screen; shares compounds with AHR activator; cell-based PXR reporter, luciferase luminescence; activation, % at 11.6 µM; 88% of 2,300 active; in the data active = activation above about 11%;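 also: human hepatoma DPX-2 cells expressing full-length human PXR; 0% = DMSO and 100% = reference agonist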
DAX1 inh confirm – confirmation of human DAX1 (NR0B1) inhibitors; shares compounds with DAX1 inh-1; AID 652134; HEK293T StAR-promoter luciferase reporter, SF-1/DAX-1 repression; 87% of 2,400 active; inhibition, % at 6.8 µM;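 active = inhibition above the average of every tested compound plus 3 SD, cut at about 3.8% in these data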;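 also: 0% = DAX-1 cells with DMSO and 100% = no DAX-1 control cells with DMSO; active compounds raise luminescence by relieving repression of the StAR reporter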
Target sequence (P51843 whole entry, looked up): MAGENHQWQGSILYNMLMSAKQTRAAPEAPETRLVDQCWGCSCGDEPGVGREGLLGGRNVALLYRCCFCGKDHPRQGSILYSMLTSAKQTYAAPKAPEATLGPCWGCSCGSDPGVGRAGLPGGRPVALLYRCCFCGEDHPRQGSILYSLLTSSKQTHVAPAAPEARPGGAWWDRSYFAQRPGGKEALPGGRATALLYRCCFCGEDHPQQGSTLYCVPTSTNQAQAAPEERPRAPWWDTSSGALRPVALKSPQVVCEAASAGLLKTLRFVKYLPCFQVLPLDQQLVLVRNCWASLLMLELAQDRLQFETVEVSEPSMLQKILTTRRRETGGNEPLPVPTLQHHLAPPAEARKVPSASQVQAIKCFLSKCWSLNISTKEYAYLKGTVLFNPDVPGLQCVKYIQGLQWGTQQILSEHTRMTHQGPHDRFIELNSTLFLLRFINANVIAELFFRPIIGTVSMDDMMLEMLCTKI
SF1 AF2mut Luc – counter-screen for DAX1 inhibitors: nonselective inhibitors with SF-1 AF2 mutant. shares compounds with DAX1 inh-1. AID 652136. inhibition, % at 6.8 µM. HEK293 StAR-luciferase, luminescence. 78% of 2,400 active;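 active = inhibition above the mean of all tested compounds plus 3 SD, cut at about 3% in these data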;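 also: 0% = DAX-1 transfected cells with DMSO and 100% = cells without DAX-1 with DMSO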
LXRb hcDAF ctr – counter-screen for hcDAF-12 agonists: agonists of human LXR-beta. 3,400 tested, under 10 active. shares compounds with hcDAF-12 act. HEK293 Gal4-LXR tk-luc reporter, luminescence, 24 h; normalized: DMSO 0%, positive control 100%. activation, % at 6.8 µM;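 active = mean percent activation of the reporter above a cutoff set as the average over tested compounds plus their standard deviation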
hcDAF12 ag – hcDAF-12 agonism, confirmation assay; shares compounds with hcDAF-12 act; HEK293 hcDAF-12 lit1-tk-luc reporter, luminescence; % of Δ7-dafachronic acid response; activation, % at 6.8 µM; 61% of 3,400 active;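 active = mean activation across triplicate tests above the threshold derived from the earlier primary screen, cut at about 5.5% in these data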;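 also: 0% = DMSO only wells and 100% = 3 µM Δ7-dafachronic acid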
hgDAF12 conf – hgDAF-12 agonism, confirmation assay. AID 743050. 80% of 3,300 active. shares compounds with hgDAF-12 ag. HEK293 GAL4-hgDAF12 luciferase reporter, agonist mode; percent of butyrate response. activation, % at 6.8 µM;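 active = mean activation over triplicate wells above the hit cutoff derived from the earlier primary screen, cut at about 11% in these data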;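 also: 0% = DMSO low control and 100% = 2 mM sodium butyrate high control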
LXR ag 2 – LXR-beta agonism as DAF-12 counter-screen | shares compounds with hgDAF-12 ag | HEK293 Gal4-LXR luciferase reporter, 24 h | activation, % at 6.8 µM | 3,300 tested, under 10 active;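 active = mean activation of the triplicate above a set limit carried over from the primary screen, none filed active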
* hit, by the source's call; / = no result shown. A selection: hits, their analogues and other compounds. The true share with any hit is near 5.7%.

SMILES	hgDAF-12 ag	AHR activator	DAX1 inh-1	ssDAF-12 act	hcDAF-12 act	DAX1 inh-2	others
Cc1nn(Cc2ccccc2Cl)c(C)c1C(=O)OCC(=O)N1CC(C)OC(C)C1 (stereo not given)	-3.4	52.1*	0.2	-1.6	-1.7	0.8
CN1CCCN(C(=O)COc2ccc(Br)cc2)CC1	1.6	-0.3	-0.2	0.1	0.7	1.6
Cn1c(O)c(C=NCCN2CCNCC2)c(=O)[nH]c1=O	-3.0	-0.4	-0.1	-1.7	-0.2	/
Brc1ccc2[nH]cc(/C=N/N3CCCCC3)c2c1	-1.2	83.1*	-0.4	-0.5	1.7	-0.7	AHR act confirm=33.3;PXR counter=21.7*
Cc1nc2ccc(Cl)cc2c(=O)n1-c1ccc([N+](=O)[O-])cc1	-1.3	140.2*	-0.7	-0.4	0.3	1.5	AHR act confirm=3.9;PXR counter=11.4*
C(=NN1CCCCCC1)c1c[nH]c2ccccc12	3.3	/	0.4	-0.1	2.2	-0.6
COC(=O)C1=C(c2cccc3c2S(=O)(=O)c2ccccc2-3)C[C@@H]2CC[C@H]1N2C(=O)N1CCc2cc(OC)c(OC)cc2C1	-4.9	0.9	-0.7	-1.7	-3.8	-2.3
CC(C)NP(=O)(NC(C)C)OP(=O)(NC(C)C)NC(C)C	2.4	3.0	-0.6	0.2	-0.6	2.3
Cc1cc2c(cc1C)NP(=S)(c1ccccc1)N2	19.2*	/	10.5*	1.2*	8.0*	0.5	DAX1 inh confirm=13.1*;SF1 AF2mut Luc=8.4*;LXRb hcDAF ctr=1.5;hcDAF12 ag=12.8*
CN(C(=O)Oc1ccc(C(C)(C)C)cc1)c1ccccc1	11.3*	0.1	0.3	-0.6	-2.0	0.1
O=C(NC(=S)N1C[C@H]2C[C@H](C1)c1cccc(=O)n1C2)c1ccc(Cl)cc1Cl	-2.5	0.4	-0.8	-0.7	-1.2	1.3
O=C1OC(c2ccc(Cl)cc2)=N/C1=C\N1CC2CC(C1)c1cccc(=O)n1C2 (stereo not given)	5.1	7.2	-0.3	1.6*	-0.9	1.9
CCOC(=O)[C@]12Cc3ccccc3[C@H]1N(C(C)C)C(=O)c1cc(OC)ccc12	-3.6	/	7.0*	-1.3	0.2	/	DAX1 inh confirm=6.0*;SF1 AF2mut Luc=15.9*
COc1ccc(CC(=O)C2C(=O)N(C)c3ccccc32)cc1OC (stereo not given)	-2.7	/	-1.2	-0.3	-0.7	-1.2
COc1ccccc1CNC(=O)CCC(=O)N1C[C@H]2C[C@@H](C1)c1cccc(=O)n1C2	2.6	-0.4	-0.6	-1.7	0.1	3.3
O=c1nc(/C=C/c2ccc(Cl)cc2Cl)cc(C(F)(F)F)[nH]1	0.6	/	-0.3	-1.4	-0.6	-1.0
Cc1nn(Cc2ccccc2Cl)c(C)c1C(=O)OCC(=O)NC1CCCC(C)C1C (stereo not given)	1.7	0.0	-0.5	-0.4	-1.6	-0.3
O=C1CN=C(c2ccc(Br)cc2)c2oc3ccccc3c2N1	1.2	82.4*	-0.3	-0.7	-0.1	-1.3	AHR act confirm=107.8*;PXR counter=29.0*
CCOC(=O)[C@]12Cc3c(cc(OC)c(OC)c3OC)[C@H]1N(C)C(=O)c1cc(OC)ccc12	-0.3	/	4.7*	-1.1	1.6	/	DAX1 inh confirm=9.5*;SF1 AF2mut Luc=13.8*
CN(C)CCN(C(=O)COc1ccc(Cl)cc1)c1nc2cc3c(cc2s1)OCO3	3.5	5.5	0.2	0.0	-0.3	0.4
COc1ccccc1C1CC2CCC(C1OC(C)=O)N2Cc1ccccc1 (stereo not given)	-1.2	-0.2	0.3	-1.5	-0.2	-0.7
Cc1cc(OCC(=O)N2CCCN(C)CC2)ccc1Cl	2.5	4.9	5.2*	-0.4	-0.3	-0.1	DAX1 inh confirm=2.8;SF1 AF2mut Luc=0.5
Cc1cc(N=Nc2ccccc2C)ccc1N	15.5*	80.4*	2.0	0.4	3.8	6.0*	AHR act confirm=129.6*;PXR counter=11.6*;hgDAF12 conf=13.2*;LXR ag 2=0.6
O=C1OC(c2ccc(Br)cc2)=N/C1=C\N1CC2CC(C1)c1cccc(=O)n1C2 (stereo not given)	0.6	8.5	-0.3	-1.9	-2.4	0.3
CCOC(=O)[C@]12Cc3c(cc(OC)c(OC)c3OC)[C@H]1N(C(C)C)C(=O)c1ccccc12	-1.1	/	5.5*	-0.9	0.4	/	DAX1 inh confirm=4.6*;SF1 AF2mut Luc=6.4*
SMILES	hgDAF-12 ag	AHR activator	DAX1 inh-1	ssDAF-12 act	hcDAF-12 act	DAX1 inh-2	others
Cc1ccccc1N1CCN(C2CCCN(C(=O)Cc3c(C)noc3C)C2)CC1 (stereo not given)	-0.7	-0.3	0.3	-1.1	0.1	0.7
C[C@]12CC[C@H](O)C[C@H]1CC[C@@H]1[C@@H]2CC[C@]2(C)C(=O)CC[C@@H]12	-0.1	1.0	1.3	-1.2	0.1	4.3*
COC(=O)C1=C(c2ccc(C(C)=O)cc2)C[C@@H]2CC[C@H]1N2C(=O)N1CCC(O)(c2ccc(Cl)cc2)CC1	-2.0	-0.9	0.2	-1.6	-2.6	0.1
C[C@H]1CCCC(=O)CCC/C=C/c2cc(O)cc(O)c2C(=O)O1	-7.0	2.5	-1.2	-2.3	-4.0	0.9
Cc1cnc(-n2c(=S)[nH]c3ccccc3c2=O)s1	1.1	124.7*	-0.8	-1.3	1.1	-0.7	AHR act confirm=137.5*;PXR counter=19.5*
C[C@H]1CCC/C=C/[C@@H]2C[C@H](O)C[C@H]2[C@H](O)/C=C/C(=O)O1	-1.3	-7.3	4.4*	-2.2	-2.9	-3.1	DAX1 inh confirm=10.2*;SF1 AF2mut Luc=2.4
Cc1nc2cc([N+](=O)[O-])ccc2c(=O)n1-c1ccc(Br)cc1	0.5	87.2*	-0.3	-0.8	-0.8	1.7	AHR act confirm=34.5;PXR counter=11.4*
O=C1CN=C(c2ccc(F)cc2)c2oc3ccccc3c2N1	0.3	2.5	0.0	-1.8	-1.7	-1.8
